Measurements reported in PubChem BioAssay (Tox21).
Results filed as inconclusive are left out. Activity calls are given as the source filed them. Unless noted, calls come from the whole dose curve.

Legend:
[1] = Nuclear factor erythroid 2-related factor 2/antioxidant responsive element (Nrf2/ARE) small molecule agonists: qHTS cell viability counter screen in human keratinocytes (AID 1919968; active = well fitted curve in the direction sought with a large enough effect in the repeat runs; an effect the other way counts as inactive or inconclusive; note: nearly all actives have a fitted effect of over 55% in size; note: potency is the fitted concentration of half-maximal effect)
Method in brief: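 KeratinoSens cells (HaCaT keratinocytes stably carrying an ARE-luciferase reporter) were seeded at 1,500 cells/well and rested 5 h at 37 C/5% CO2. They were then exposed to compounds in DMSO for 23 h. Viability was read by CellTiter-Fluor fluorescence after 1 h.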

[2] = target: Gonadotropin-releasing hormone receptor (Homo sapiens) (UniProt P30968); assay: Human gonadotropin-releasing hormone receptor (GnRHR) small molecule agonists, calcium flux assay in GnRHR-HEK293 cells (AID 1920063); note: nearly all actives have a fitted effect of over 35% in size
Chain of Gonadotropin-releasing hormone receptor (Homo sapiens) (P30968 whole entry, looked up): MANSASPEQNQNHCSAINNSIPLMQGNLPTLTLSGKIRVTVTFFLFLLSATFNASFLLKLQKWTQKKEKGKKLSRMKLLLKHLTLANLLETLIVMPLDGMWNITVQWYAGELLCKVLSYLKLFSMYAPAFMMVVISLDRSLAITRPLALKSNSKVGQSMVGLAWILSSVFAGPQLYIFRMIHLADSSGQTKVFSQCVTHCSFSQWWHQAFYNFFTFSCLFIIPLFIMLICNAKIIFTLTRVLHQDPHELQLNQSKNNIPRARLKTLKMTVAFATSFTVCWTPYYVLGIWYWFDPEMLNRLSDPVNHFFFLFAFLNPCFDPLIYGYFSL
Method in brief: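 HEK293 cells stably expressing human GnRHR were plated 18 h at 37 °C, loaded with calcium dye 1 h at 37 °C, then given compound in agonist mode; fluorescence (Ex/Em 480/540) read kinetically for 3 min at 1 s intervals.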

[3] = target: KiSS-1 receptor (Homo sapiens) (UniProt Q969F8); assay: Human kisspeptin (KISS1R) small molecule agonists, calcium flux assay in KISS1R-HEK293 cells (AID 1920064; active = well fitted curve in the direction sought with a large enough effect in the repeat runs; an effect the other way counts as inactive or inconclusive)
Chain of KiSS-1 receptor (Homo sapiens) (Q969F8 whole entry, looked up): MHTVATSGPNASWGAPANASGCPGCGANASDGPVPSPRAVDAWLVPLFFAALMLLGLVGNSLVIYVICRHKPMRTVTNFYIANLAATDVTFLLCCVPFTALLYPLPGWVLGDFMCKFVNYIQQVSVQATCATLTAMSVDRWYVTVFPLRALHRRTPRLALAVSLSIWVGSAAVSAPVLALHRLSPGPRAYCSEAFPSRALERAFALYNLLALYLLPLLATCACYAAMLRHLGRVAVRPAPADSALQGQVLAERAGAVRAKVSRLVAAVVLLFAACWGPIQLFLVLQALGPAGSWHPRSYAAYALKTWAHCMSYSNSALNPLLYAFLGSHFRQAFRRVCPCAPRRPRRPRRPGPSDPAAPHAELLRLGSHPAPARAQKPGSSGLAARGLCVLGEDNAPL
Method in brief: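 HEK293 cells stably expressing human KISS1R were plated 18 h at 37 °C, loaded with calcium dye for 1 h at 37 °C, then given compound by pin tool. Fluorescence (Ex/Em 480/540) was read kinetically for 3 min.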

[4] = G protein-coupled receptor (GPCR) small molecule agonists, calcium flux assay: HEK293 wild type cell line counter screen (AID 1920065)
Method in brief: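 Cells were plated and cultured 18 h at 37 C/5% CO2, then loaded with calcium dye for 1 h at 37 C. Compounds in DMSO were pin-transferred in agonist mode, and fluorescence (Ex/Em 480/540) was read kinetically for 3 min at 1 s intervals.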

[5] = p53 small molecule agonists, cell-based qHTS assay with human liver microsomes (AID 1963577)
Method in brief: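 p53RE-bla cells, 4,000/well, compound added after 5 h, with human liver microsomes 0.5 mg/mL and NADPH 0.5 mg/mL final; 16 h at 37 C, then LiveBLAzer 2 h RT, fluorescence.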

[6] = p53 small molecule agonists, cell-based qHTS assay with rat liver microsomes (AID 1963578); note: potency is the fitted concentration of half-maximal effect
Method in brief: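 p53RE-bla cells, 4,000/well, pre-incubated 5 h, then given compounds plus rat liver microsomes (0.5 mg/mL final) and NADPH (0.5 mg/mL final). Incubation 16 h at 37 C; beta-lactamase reporter read by LiveBLAzer fluorescence after 2 h at room temperature.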

[7] = p53 small molecule agonists, cell-based qHTS assay with human liver microsomes: qHTS cell viability counter screen (AID 1963579); note: nearly all actives have a fitted effect of over 45% in size; note: potency is the fitted concentration of half-maximal effect
Method in brief: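 p53RE-bla cells, 4,000/well, dosed 5 hours after plating, with human liver microsomes (0.5 mg/mL final) plus NADPH (0.5 mg/mL final), 16 hours at 37 C. Viability read as CellTiter-Glo luminescence after 30 min at room temperature.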

[8] = p53 small molecule agonists, cell-based qHTS assay: qHTS cell viability counter screen (AID 1963581); note: nearly all actives have a fitted effect of over 45% in size; note: potency is the fitted concentration of half-maximal effect
Method in brief: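 p53RE-bla HCT-116 cells were exposed to compounds for 16 h at 37 C; after the beta-lactamase FRET read in the same wells, CellTiter-Glo was added and luminescence (intracellular ATP) read after 30 min at room temperature.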

[9] = target: 5-hydroxytryptamine receptor 2A (Homo sapiens) (UniProt P28223); assay: 5-hydroxytryptamine receptor 2A (HTR2A) small molecule agonists, cell-based qHTS assay (AID 1963587); note: nearly all actives have a fitted effect of over 30% in size; note: potency is the fitted concentration of half-maximal effect
Chain of 5-hydroxytryptamine receptor 2A (Homo sapiens) (P28223 whole entry, looked up): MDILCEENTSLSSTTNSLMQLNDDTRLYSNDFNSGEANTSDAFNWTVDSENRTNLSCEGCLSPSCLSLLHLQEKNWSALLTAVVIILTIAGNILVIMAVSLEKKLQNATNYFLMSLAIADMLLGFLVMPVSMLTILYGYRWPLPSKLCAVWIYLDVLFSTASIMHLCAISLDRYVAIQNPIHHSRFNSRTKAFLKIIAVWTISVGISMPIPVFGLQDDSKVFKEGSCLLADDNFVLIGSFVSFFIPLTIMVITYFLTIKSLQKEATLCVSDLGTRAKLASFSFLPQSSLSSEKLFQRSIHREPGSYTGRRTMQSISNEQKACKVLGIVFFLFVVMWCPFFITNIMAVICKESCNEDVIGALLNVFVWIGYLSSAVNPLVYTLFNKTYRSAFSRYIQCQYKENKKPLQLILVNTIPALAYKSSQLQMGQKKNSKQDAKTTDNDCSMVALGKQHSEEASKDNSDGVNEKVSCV
Method in brief: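 Kinetic calcium-flux fluorescence (2 min, 1 sec intervals) after compound addition in agonist mode. HTR2A-CHO cells were cultured 18 h, then dye-loaded 1 h at 37 C.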

[10] = target: Muscarinic acetylcholine receptor M1 (Homo sapiens) (UniProt P11229); assay: Cholinergic receptor muscarinic 1 (CHRM1) small molecule agonists, cell-based qHTS assay (AID 1963589); note: nearly all actives have a fitted effect of over 35% in size
Chain of Muscarinic acetylcholine receptor M1 (Homo sapiens) (P11229 whole entry, looked up): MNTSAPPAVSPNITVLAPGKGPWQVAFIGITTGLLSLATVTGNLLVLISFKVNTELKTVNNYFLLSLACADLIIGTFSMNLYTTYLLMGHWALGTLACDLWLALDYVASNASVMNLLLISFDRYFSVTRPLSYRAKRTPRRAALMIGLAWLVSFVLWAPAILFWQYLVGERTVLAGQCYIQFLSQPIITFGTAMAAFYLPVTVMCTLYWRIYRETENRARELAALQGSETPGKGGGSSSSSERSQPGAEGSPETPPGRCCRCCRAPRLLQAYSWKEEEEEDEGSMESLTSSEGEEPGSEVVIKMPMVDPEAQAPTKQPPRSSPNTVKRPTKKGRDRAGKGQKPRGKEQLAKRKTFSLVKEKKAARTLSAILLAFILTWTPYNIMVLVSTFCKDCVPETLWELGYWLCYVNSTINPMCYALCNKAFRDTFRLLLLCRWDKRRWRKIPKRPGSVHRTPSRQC
Method in brief: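 CHO cells stably expressing human CHRM1, seeded 18 h at 37 C/5% CO2, dye-loaded 1 h at 37 C, then given compound in agonist mode; intracellular calcium fluorescence read kinetically at 1 s intervals. Fifteen concentrations, three independent runs.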

[11] = target: Beta-2 adrenergic receptor (Homo sapiens) (UniProt P07550); assay: Adrenergic beta2 receptor (ADRB2) small molecule antagonists, cell-based qHTS assay (AID 1963592); note: series mostly up to about 92 µM; nearly all actives have a fitted effect of over 50% in size
Chain of Beta-2 adrenergic receptor (Homo sapiens) (P07550 whole entry, looked up): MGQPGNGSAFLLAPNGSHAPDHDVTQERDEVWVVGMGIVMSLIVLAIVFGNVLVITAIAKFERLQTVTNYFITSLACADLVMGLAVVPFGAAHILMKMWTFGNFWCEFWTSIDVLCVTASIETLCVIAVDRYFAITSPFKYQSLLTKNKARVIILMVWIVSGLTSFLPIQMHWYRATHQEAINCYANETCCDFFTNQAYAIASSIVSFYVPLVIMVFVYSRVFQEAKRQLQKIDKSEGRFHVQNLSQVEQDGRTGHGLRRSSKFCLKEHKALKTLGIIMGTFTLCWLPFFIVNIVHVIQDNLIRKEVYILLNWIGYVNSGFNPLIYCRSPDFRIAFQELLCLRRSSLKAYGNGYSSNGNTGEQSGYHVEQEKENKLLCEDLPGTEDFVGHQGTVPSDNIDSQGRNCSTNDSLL
Method in brief: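 Cells (CHO, stable ADRB2 overexpression) incubated 18-20hr at 37C; compounds added from DMSO; agonist mix (1nM isoproterenol, 100uM IBMX, 25uM Ro-20-1724) added; 0.5hr RT; d2-cAMP and anti-cAMP-cryptate added; 1hr RT; 665/615 nm read.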

[12] = target: D(2) dopamine receptor (Homo sapiens) (UniProt P14416); assay: Dopamine D2 receptor (DRD2) small molecule agonists, cell-based qHTS assay (AID 1963594); note: nearly all actives have a fitted effect of over 35% in size; note: potency is the fitted concentration of half-maximal effect
Chain of D(2) dopamine receptor (Homo sapiens) (P14416 whole entry, looked up): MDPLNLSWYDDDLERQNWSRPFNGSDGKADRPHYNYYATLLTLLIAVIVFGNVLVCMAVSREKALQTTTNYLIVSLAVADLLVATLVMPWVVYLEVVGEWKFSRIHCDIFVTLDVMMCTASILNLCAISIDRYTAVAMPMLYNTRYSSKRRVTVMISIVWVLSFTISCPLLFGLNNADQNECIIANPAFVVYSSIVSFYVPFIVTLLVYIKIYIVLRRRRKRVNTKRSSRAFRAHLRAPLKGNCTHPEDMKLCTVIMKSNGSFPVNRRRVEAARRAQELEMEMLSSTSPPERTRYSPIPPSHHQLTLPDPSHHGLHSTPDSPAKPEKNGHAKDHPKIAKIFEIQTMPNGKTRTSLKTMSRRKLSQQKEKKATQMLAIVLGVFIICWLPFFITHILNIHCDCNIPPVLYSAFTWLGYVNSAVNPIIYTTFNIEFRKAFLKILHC
Method in brief: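 cAMP accumulation in DRD2-HEK293 cells measured by HTRF after 1 h detection; compounds added 10 min before NKH477 (200nM […]) forskolin-analogue stimulation, 30 min at room temperature, with Ro20-1724 present at 0.1 mM final.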

[13] = p53 small molecule agonists, cell-based qHTS assay with rat liver microsomes: qHTS cell viability counter screen (AID 1963580); note: nearly all actives have a fitted effect of over 45% in size
Method in brief: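 Intracellular ATP, by CellTiter-Glo luminescence, defines viability. HCT-116 p53RE-bla cells, 4,000 per well, were compound-treated in the presence of rat liver microsomes and NADPH for 16 h at 37 C.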

[14] = p53 small molecule agonists, cell-based qHTS assay (AID 1963582; active = well fitted activation curve with a large enough effect in the signal ratio in the repeat runs, not every such curve was filed as active; the % refers to the signal ratio)
Method in brief: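 p53RE-bla beta-lactamase reporter cells rested 5 h at 37 C/5% CO2, then received compounds in DMSO by pin transfer and were incubated 16 h at 37 C. LiveBLAzer B/G FRET substrate was loaded for 2 h at room temperature before fluorescence reading.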

[15] = target: 5-hydroxytryptamine receptor 2A (Homo sapiens) (UniProt P28223); assay: 5-hydroxytryptamine receptor 2A (HTR2A) small molecule antagonists, cell-based qHTS assay (AID 1963586); note: nearly all actives have a fitted effect of over 45% in size; note: potency is the fitted concentration of half-maximal effect
Method in brief: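 Antagonist-mode intracellular calcium assay: DOI (4 nM) added after 5 min compound pre-incubation at room temperature to dye-loaded HTR2A-CHO cells. Fluorescence followed for 3 min, sampled every second.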

[16] = target: Muscarinic acetylcholine receptor M1 (Homo sapiens) (UniProt P11229); assay: Cholinergic receptor muscarinic 1 (CHRM1) small molecule antagonists, cell-based qHTS assay (AID 1963588); note: nearly all actives have a fitted effect of over 40% in size
Method in brief: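 CHRM1-CHO calcium-flux assay, antagonist mode. Cells were seeded 18 h, dye-loaded 1 h at 37 C and given compound for 5 min at RT, then acetylcholine was added at 50nM. FDSS fluorescence was read 3 min; 15 concentrations, three runs.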

[17] = cAMP Responsive Elements (CRE) small molecule agonists, cell-based qHTS assay (AID 1963590)
Method in brief: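 CRE-bla HEK 293T cells in DMEM with 10% dialyzed FBS, NEAA, pyruvate and 25 mM HEPES were plated 18 h at 37 C/5% CO2, then exposed to compounds in DMSO for 3 h before LiveBLAzer B/G FRET substrate addition.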

[18] = target: D(2) dopamine receptor (Homo sapiens) (UniProt P14416); assay: Dopamine D2 receptor (DRD2) small molecule antagonists, cell-based qHTS assay (AID 1963595; active = well fitted inhibition curve with a large enough effect in the signal ratio in the repeat runs, with a control signal flat; the % refers to the signal ratio; note: potency is the fitted concentration of half-maximal effect)
Method in brief: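 HTRF cAMP read-out at 665 and 620 nm emission (340 nm excitation). Antagonist mode: compounds were tested against 12 nM quinpirole in DRD2-HEK293 cells, with 200 nM NKH477 raising cAMP and 0.1 mM Ro20-1724 blocking its breakdown.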

[19] = cAMP Responsive Elements (CRE) small molecule antagonists, cell-based qHTS assay (AID 1963591; active = well fitted inhibition curve with a large enough effect in the signal ratio in the repeat runs, not every such curve was filed as active; the % refers to the signal ratio)
Method in brief: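 CRE-bla HEK293T cells were plated 18 h at 37 °C/5% CO2, pinned with compound in DMSO, then stimulated with NKH477 at 0.25 uM final for 3 h. LiveBLAzer B/G FRET substrate was added and plates incubated 2 h at room temperature.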

[20] = target: Beta-2 adrenergic receptor (Homo sapiens) (UniProt P07550); assay: Adrenergic beta2 receptor (ADRB2) small molecule agonists, cell-based qHTS assay (AID 1963593);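 note: CHO cells stably overexpressing human ADRB2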
Method in brief: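 CHO cells stably over-expressing ADRB2 were plated overnight at 37C, then dosed with compounds plus a stimulation mix containing 100uM IBMX and 25uM Ro-20-1724 for 0.5hr at room temperature. cAMP was measured by HTRF competition, 1hr.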

Measured: Potency

CC1CCC(C(C)C)C(OC(=O)c2ccccc2N)C1 (stereo unspecified)
inactive: [2] | [3] | [4] | [5] | [9] | [10] | [11] | [12]
active: [1] 30.2 µM | [6] 35.8 µM | [7] 35.8 µM | [8] 31.9 µM

S=C=Nc1ccccc1
inactive: [1] | [2] | [3] | [4] | [5] | [6] | [7] | [13] | [14] | [15] | [9] | [16] | [10] | [17] | [11] | [12] | [18]

O=[N+]([O-])c1ccc(Cl)c(Cl)c1Cl
inactive: [1] | [2] | [3] | [4] | [5] | [6] | [7] | [8] | [14] | [15] | [9] | [16] | [10] | [17] | [11] | [12] | [18]

C[C@]12CC[C@H]3[C@@H](CCC4=CC(=O)CC[C@@H]43)[C@@H]1CC[C@@H]2OC(=O)CCC1CCCCC1
inactive: [1] | [2] | [3] | [4] | [5] | [6] | [7] | [13] | [8] | [15] | [9] | [16] | [10] | [17] | [19] | [11] | [12]

O=C1C[C@@H]2OCC=C3CN4CC[C@]56c7ccccc7N1[C@H]5[C@H]2[C@H]3C[C@H]46
inactive: [1] | [2] | [3] | [4] | [5] | [6] | [7] | [13] | [8] | [14] | [17] | [19] | [11] | [12] | [18]

O=C(O)COc1nc(Cl)c(Cl)cc1Cl
inactive: [1] | [2] | [3] | [4] | [5] | [6] | [13] | [9] | [16] | [10]

BrCC(Br)C1CCC(Br)C(Br)C1 (stereo unspecified)
inactive: [1] | [2] | [3] | [4] | [5] | [6] | [7] | [13] | [8] | [14] | [15] | [9] | [16] | [10] | [19] | [20] | [12] | [18]

CC1CCCCC1NC(=O)Nc1ccccc1 (stereo unspecified)
inactive: [1] | [2] | [3] | [4] | [5] | [6] | [7] | [15] | [9] | [16] | [10] | [17] | [20] | [12] | [18]

C[C@@H]1CC[C@H]2[C@@H](C)C(=O)O[C@@H]3O[C@@]4(C)CC[C@@H]1[C@]32OO4
inactive: [1] | [2] | [3] | [4] | [5] | [6] | [7] | [13] | [14] | [17] | [19] | [11] | [20] | [12] | [18]

CCCN1CCC[C@@H]2Cc3[nH]ncc3C[C@H]21
inactive: [1] | [2] | [3] | [4] | [5] | [6] | [7] | [13] | [8] | [14] | [16] | [10] | [17] | [19] | [11] | [20]

CN/C(=N\[N+](=O)[O-])NCC1CCOC1 (stereo unspecified)
inactive: [1] | [2] | [3] | [4] | [5] | [7] | [13] | [8] | [14] | [15] | [9] | [16] | [10] | [17] | [19] | [20] | [12] | [18]

C[C@]12Cc3cn[nH]c3C[C@@H]1CC[C@@H]1[C@@H]2CC[C@@]2(C)[C@H]1CC[C@]2(C)O
active: [1] 29.8 µM
inactive: [2] | [3] | [4] | [6] | [7] | [13] | [8] | [11] | [12] | [18]

C=CC(=O)OCC(C)O (stereo unspecified)
inactive: [1] | [2] | [3] | [4] | [7] | [13] | [8] | [15] | [9] | [16] | [10] | [17] | [19] | [11] | [12]

C=CCC1([C@H](C)CCC)C(=O)NC(=O)NC1=O
inactive: [1] | [2] | [3] | [4] | [6] | [7] | [13] | [8] | [14] | [17] | [11] | [12] | [18]

CCCN(CCC)CCc1c[nH]c2ccccc12
inactive: [1] | [2] | [3] | [4] | [5] | [7] | [13] | [8] | [14] | [16] | [10] | [17] | [19] | [11] | [20] | [18]
active: [15] 13.1 nM | [9] 4.3 nM | [12] 21.4 µM

IC(I)=C(I)I
inactive: [2] | [3] | [4] | [5] | [15] | [9] | [16] | [10] | [12]
active: [1] 27.3 µM | [18] 54.5 µM

CC(O)C#N (stereo unspecified)
inactive: [1] | [2] | [3] | [4] | [5] | [7] | [13] | [8] | [15] | [9] | [10] | [17] | [19] | [11] | [20] | [12] | [18]
